Test results: PubChem BioAssay
Measured potencies and affinities stand elsewhere. Records with an inconclusive call do not appear. Activity calls are given as the source filed them. Unless noted, no rule for the calls is given here.

Tests used:
[1] = RMG-1 ovarian cancer cell viability loss – cherry-pick, dose response (AID 687029;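 active = signal drop whose fitted half-maximal concentration is at most twice the top valid dose, in every test run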;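 also: cells exposed to compound for 96 hours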)
[2] = IOSE-T80 viability loss, PAX8-independent line – cell-based, cherry-pick, selectivity assay for PAX8 inhibitor project, dose response (AID 687032;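 active = fitted half-maximal concentration for viability loss no higher than twice the top valid dose, in every repeat run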;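 also: cells exposed to compound for 96 h before reading; 0% = neutral control wells and -100% = 2 µM mitoxantrone kill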)
[3] = CMV-driven luciferase expression suppression in HEK293 – cell-based, luminescence, dry powder, counter-screen for Pax8 inhibitor project, dose response (AID 743020;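 active = signal-lowering compounds whose fitted half-maximal concentration is at or below twice the top tested dose in every run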;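 also: HEK293 cells stably expressing the CMV luciferase reporter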)
[4] = toxicity toward immortalized ovarian surface epithelium – cell-based, plate reader, dry powder samples, cytotoxicity control for PAX8 inhibitor project, dose response (AID 743045);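 also: 0% = neutral control median and -100% = positive control median; more negative values mean more cell killing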
[5] = A2780 cell killing – plate reader, dry powder samples, cytotoxicity control, dose response (AID 743046);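 also: 0% = neutral control wells and -100% = cytotoxic reference compound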
[6] = IGROV1 cell killing – plate reader, dry powder samples, PAX8 inhibitor project, dose response (AID 743043);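 also: more negative means fewer viable cells or more cytotoxicity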
[7] = OVCAR8 cell viability loss – plate reader, dry powder samples, PAX8 project, dose response (AID 743197)
[8] = OVCAR-3 cell viability loss – plate reader, dry powder samples, PAX8 inhibitor project, dose response (AID 743044); conditions: max activity: at 35 µM, stronger effect = lower value unless noted
[9] = general cell-killing toxicity readout – plate reader, dry powder samples, cytotoxicity control for PAX8 inhibitor project, dose response (AID 743021)

COc1ccccc1-c1ccc([C@@H]2[C@@H]3CN(S(=O)(=O)c4ccc(-c5ccccc5)cc4)C[C@H]2N3)cc1
inactive: outcome [1] | outcome [2] | outcome [3] | outcome [4] | outcome [5]

COc1ccc(NC(=O)N2C[C@@H]3N[C@H](C2)[C@@H]3c2ccc(-c3ccc(OC)cc3)cc2)cc1
inactive: outcome [1] | outcome [2] | outcome [3] | outcome [5]

Cc1ccc(S(=O)(=O)Nc2ccc3c(c2)CC(=O)N([C@@H](C)CO)C[C@H](C)[C@@H](CN(C)Cc2ccc(Oc4ccccc4)cc2)O3)cc1
inactive: outcome [1] | outcome [2] | outcome [3] | outcome [6] | outcome [7]

CCc1cnc(N2[C@@H](C#N)[C@@H](c3ccc(C#CC(C)C)cc3)[C@@H]2CO)s1
inactive: outcome [1] | outcome [2] | outcome [3] | max activity [8] 27.5% [at 1 µM, stronger effect = lower value] | outcome [4] | outcome [7]

C[C@@H]1CCCCO[C@H](CN(C)Cc2ccc(Cl)c(Cl)c2)[C@@H](C)CN([C@@H](C)CO)C(=O)c2cc(NC(=O)c3ccccc3)ccc2O1
inactive: outcome [1] | outcome [2] | outcome [3] | outcome [4] | outcome [5]

C[C@@H]1CCCCO[C@H](CN(C)CC2CCCCC2)[C@H](C)CN([C@H](C)CO)C(=O)c2cc(NS(=O)(=O)c3ccccc3)ccc2O1
inactive: outcome [1] | outcome [2] | outcome [3] | outcome [4] | outcome [5]

Cc1ccc(S(=O)(=O)Nc2ccc3c(c2)C(=O)N([C@H](C)CO)C[C@H](C)[C@H](CN(C)Cc2ccc(C(F)(F)F)cc2)OCCCC[C@H](C)O3)cc1
inactive: outcome [1] | outcome [2] | outcome [3] | outcome [6] | outcome [5]

C[C@@H]1CN([C@@H](C)CO)C(=O)Cc2cc(NS(=O)(=O)c3ccccc3)ccc2O[C@H]1CN(C)Cc1ccc(C(F)(F)F)cc1
inactive: outcome [1] | outcome [2] | outcome [3] | outcome [4] | outcome [5]

C[C@H](CO)N1C[C@H](C)[C@@H](CN(C)S(=O)(=O)c2ccc(Cl)cc2)OCCCC[C@H](C)Oc2ccc(NS(=O)(=O)c3ccccc3)cc2C1=O
inactive: outcome [1] | outcome [2] | outcome [3] | outcome [6] | outcome [5] | outcome [7]

COc1ccc(S(=O)(=O)N2CCCCN3[C@H](CO)[C@H](c4ccc(C#CC(C)C)cc4)[C@H]3C2)cc1
inactive: outcome [1] | outcome [2] | outcome [3] | outcome [5] | outcome [7]

Cc1ccc(S(=O)(=O)Nc2ccc3c(c2)C(=O)N([C@@H](C)CO)C[C@@H](C)[C@H](CN(C)Cc2ccc(C(F)(F)F)cc2)OCCCC[C@@H](C)O3)cc1
inactive: outcome [1] | outcome [2] | outcome [3] | outcome [4] | outcome [5]

CCCNC(=O)N(C)C[C@H]1N[C@@H](CO)[C@@H]1c1ccc(C2=CCCCC2)cc1
inactive: outcome [1] | outcome [2] | outcome [3] | outcome [5]

O=C(C[C@H]1CC[C@H]2[C@@H](COC[C@@H](O)CN2S(=O)(=O)c2cccc(Cl)c2)O1)Nc1ccc(-c2ccccc2)cc1
inactive: outcome [1] | outcome [2] | outcome [3] | outcome [4] | outcome [5]

C[C@H](CO)N1C[C@H](C)[C@@H](CN(C)S(=O)(=O)c2ccc(Cl)cc2)OCCCC[C@H](C)Oc2ccc(NS(=O)(=O)c3cccs3)cc2C1=O
inactive: outcome [1] | outcome [2] | outcome [3] | outcome [6] | outcome [5]

C[C@@H]1CN([C@H](C)CO)C(=O)c2cc(NC(=O)CCCCCC(=O)Nc3ccccc3N)ccc2O[C@@H]1CN(C)Cc1ccc(C(F)(F)F)cc1
inactive: outcome [1] | outcome [2] | outcome [3] | outcome [4] | outcome [5] | outcome [7]

C[C@H](CO)N1C[C@H](C)[C@H](CN(C)Cc2ccc(C(F)(F)F)cc2)OCCCC[C@H](C)Oc2ccc(NC(=O)Cc3ccccc3)cc2C1=O
inactive: outcome [1] | outcome [2] | outcome [3] | outcome [4]

COc1ccc(-c2ccc3c(c2)[C@H]2[C@H](CCN2S(=O)(=O)c2ccc(F)cc2)[C@H](CO)N3C)cc1
inactive: outcome [1] | outcome [2] | outcome [3] | outcome [4] | outcome [5]

O=C(C1CCC1)N1CC(=O)N2[C@H](CO)[C@H](c3ccc(C#CCc4ccccc4)cc3)[C@H]2C1
inactive: outcome [1] | outcome [2] | outcome [3] | outcome [4]

O=C(Nc1cccc(F)c1)N1CCCCN2[C@H](CO)[C@@H](c3ccc(-c4ccccc4F)cc3)[C@H]2C1
inactive: outcome [1] | outcome [2] | outcome [3] | outcome [4] | outcome [5] | outcome [7]

Cc1ccccc1-c1ccc([C@@H]2[C@H](CO)N3CCCCN(C(=O)Nc4cccc(F)c4)C[C@@H]23)cc1
inactive: outcome [1] | outcome [2] | outcome [3] | outcome [4] | outcome [5] | outcome [7]

COc1ccc2c3c(n(C)c2c1)[C@H](CO)NCC31CCN(Cc2cc(-c3ccccc3)on2)CC1
inactive: outcome [1] | outcome [2] | outcome [3] | max activity [8] 40.6% [at 0.5 µM, stronger effect = lower value] | outcome [4] | outcome [5]

O=C(c1ccc(F)cc1)N1CC(=O)N2[C@@H](CO)[C@@H](c3ccc(C#Cc4ccc(F)cc4)cc3)[C@@H]2C1
inactive: outcome [1] | outcome [2] | outcome [3] | outcome [4] | outcome [5]

C[C@@H]1CN([C@H](C)CO)C(=O)c2cc(NC(=O)Nc3ccc(C(F)(F)F)cc3)ccc2O[C@@H](C)CCCCO[C@H]1CN(C)Cc1ccc2c(c1)OCO2
inactive: outcome [1] | outcome [2] | outcome [3] | max activity [8] -34.3% | outcome [4] | outcome [5]

C[C@H](CO)N1C[C@H](C)[C@@H](CN(C)S(=O)(=O)c2cccs2)OCCCC[C@H](C)Oc2ccc(NS(=O)(=O)c3ccc(Cl)cc3)cc2C1=O
inactive: outcome [1] | outcome [2] | outcome [3] | outcome [4] | outcome [5]

CCS(=O)(=O)N1CC(=O)N2[C@H](CO)[C@@H](c3ccc(-c4ccccc4F)cc3)[C@H]2C1
inactive: outcome [1] | outcome [2] | outcome [3] | outcome [4] | outcome [5]

O=C(Nc1cccc(F)c1)N1C[C@@H]2N[C@H](C1)C2c1ccc(-c2ccc(F)cc2)cc1 (some centres undefined)
inactive: outcome [1] | outcome [2] | outcome [3] | outcome [5] | outcome [7]

Cc1cc(NC(=O)c2ccc([N+](=O)[O-])o2)ccc1NC(=O)c1ccco1
inactive: outcome [1] | outcome [2] | outcome [9]

COc1ccc(S(=O)(=O)Nc2ccc3c(c2)C(=O)N([C@@H](C)CO)C[C@H](C)[C@H](CN(C)Cc2ccc(C(F)(F)F)cc2)OCCCC[C@H](C)O3)cc1
inactive: outcome [1] | outcome [2] | outcome [3] | outcome [5] | outcome [7]

COc1cccc2c1C(=O)c1c(O)c3c(c(O)c1C2=O)CC(O)(C(C)=O)CC3OC1CC(N(C)C)C(O)C(C)O1 (centres undefined)
inactive: outcome [1] | outcome [2] | outcome [9]

CN(C)CCNc1ccc(CO)c2sc3ccc(O)cc3c(=O)c12
inactive: outcome [1] | outcome [2] | outcome [9]

CC(=O)Nc1cc(-c2cccc(C(=O)NCCN(C)C)c2)cn2c(-c3cccc(C(F)(F)F)c3)cnc12
inactive: outcome [1] | outcome [2] | outcome [9]

CCN1CCN(Cc2ccc(NC(=O)c3cc(NC(=O)C(=O)c4c[nH]c5ccccc45)cc(OC)c3)cc2C(F)(F)F)CC1
inactive: outcome [1] | outcome [2] | outcome [9]

CS(=O)(=O)c1ncc(Cl)c(C(=O)Nc2ccc3ccccc3c2)n1
inactive: outcome [1] | outcome [2] | activity change, negative = cytotoxicity [9] 1.87% [at 8 µM]

COc1cc(C2C3=C(Nc4ncnn42)c2ccccc2CC3)cc(OC)c1OC (centres undefined)
inactive: outcome [1] | outcome [2] | outcome [9]

C#CCN(C[C@@H]1[C@@H](OC(=O)Nc2cccs2)[C@@H](OC(=O)Nc2cccs2)Cn2c(=O)ccc(=O)n21)S(=O)(=O)c1ccc(C)cc1
inactive: outcome [1] | outcome [2] | outcome [9]

C=CC(=O)N=c1sc2ccccc2n1-c1ccccc1
inactive: outcome [1] | outcome [2] | outcome [9]

COc1cc(/C=N/NS(=O)(=O)c2ccc(C)cc2)ccc1OCc1cccc(C(=O)O)c1
inactive: outcome [1] | outcome [2] | outcome [9]

CCOc1ccccc1C1C2=C(COC2=O)Nc2cc3c(cc21)OCO3 (centres undefined)
inactive: outcome [1] | outcome [2] | outcome [9]

Cc1cc(-n2c(SCC(=O)NCCC3=CCCCC3)nc3n[nH]c(C)c3c2=N)ccc1Cl
inactive: outcome [1] | outcome [2] | outcome [9]
